Records with an inconclusive call do not appear. Calls of active or inactive are those of the source. Calls follow the shape of the dose curve; as a rule, active = well fitted inhibition curve with a large enough effect; inconclusive = small, poorly fitted or top-dose-only effect; inactive = no such curve, though single readings can be large or run the other way.
Test: Confirmatory screen NINDS Rhodamine qHTS for Zika virus inhibitors (AID 1347161); also: nearly all actives have a fitted effect of over 60% in size
Conditions: purified enzyme assay, Rhodamine110 substrate fluorescence, 15 min; series mostly up to 114 µM; activity change, negative = inhibition: at the top concentration
Source text: Avindra Nath, Ph.D., National Institute of Neurological Disorders and Stroke (NINDS), Bethesda, MD
Radhakrishnan Padmanabhan, Ph.D., Georgetown University (GU), Washington D.C.
Zika Virus causes congenital defects, including microcephaly and is associated with Guillain-Barre syndrome, eningoencephalitis and myelitis in infected adult. […] Using a target-based approach, we hope to establish a screening paradigm to uncover novel, cell-active NS2B-NS3 protease (Zika Virus) specific inhibitors from NCATS' collection of small molecules using qHTS.
Four assay panel was created to identify potential Zika Virus inhibitors. Namely, (1) GU unlinked NS2B-NS3 AMC tagged protease qHTS, (2) GU unlinked NS2B-NS3 Rhodamine tagged protease qHTS, (3) NINDS linked NS2B-NS3 AMC tagged protease qHTS, (4) NINDS linked NS2B-NS3 Rhodamine tagged protease qHTS. Active compounds were re-acquired and re-screened to confirm inhibition. Inhibitors were further screened against various confirmatory and counterscreens in dose response format.
Early Translation Branch (ETB)
National Center for Advancing Translational Sciences (NCATS), Rockville, MD
National Institute of Health (NIH), Bethesda, Maryland
For the linked assay, Nath lab (NINDS) provided the purified linked NS2B-NS3 protease which is consists of hydrophilic domain of NS2B linked to the NS3 protease domain by a flexible (-[…]-) linker. Control compound aprotinin is obtained from Thermo Scientific (#78432; Waltham, Massachusetts). Rhodamine110 substrate ([N-Cbz]-Nle-Lys-Arg-Arg-Rhod110-Arg-Arg-Lys-Nle-[N-Cbz]) was purchased from either Genscript or Bachem.
1536-well Protease (Rhodamine110 Substrate) Assay:
Briefly, 3 microL of enzyme (25 nM final concentration), in assay buffer (10 mM Tris-HCl pH 8.0 with 0.01% Tween 20) were dispensed into a 1,536-well solid-bottom black plate (Greiner Bio One, Monroe, NC). Twenty-three nL of compounds (final concentration range 7.28 nM to 114 microM) or control Aprotinin (final concentration range 3.47 nM to 114 microM) were transferred via Wako Pin-tool (Wako Automation, Richmond, VA). Samples were incubated (room temperature, protected from light) for 15 minutes followed by a 1 microL Rhodamine110 substrate addition (1.5 microM final concentration). Plates were then immediately read on a ViewLux High-throughput CCD imager (PerkinElmer, Waltham, MA) equipped with FITC fluorescence optics (480(20) nm excitation, 540(25) nm emission), then incubated (room temperature, protected from light) for 15 minutes (~15% conversion). The change in fluorescence intensity over the 15-minute reaction period was normalized against no-inhibitor and no-enzyme controls and the resulting percent inhibition data were fitted to a 4-parameter Hill equation. Aprotinin was used as intraplate control.
In the case of CC[C@H](C)n1cc(C)c2c(C(=O)NCc3c(C)cc(C)[nH]c3=O)cc(-c3ccc(N4CCNCC4)nc3)cc21, the “activity change, negative = inhibition” value is reported as -20.5% (inactive).
With CCOC(=O)[C@H](CCc1ccccc1)N[C@@H](C)C(=O)N1CCCC1C(=O)O (stereo partly specified) the “activity change, negative = inhibition” value was -30.1% (inactive).
In the case of O=C(Nc1ccccc1)Nc1ccc(-c2ccc(C(=O)[C@H]3CCC[C@H]3C(=O)O)cc2)cc1, the Potency is reported as 3.92 µM (active).
With Cc1nc(C(=O)NCC(=O)O)c(O)c2ccc(Oc3ccccc3)cc12 the Potency was 34.9 µM (active).
In the case of Cn1c(=O)c(-c2c(Cl)cccc2Cl)cc2cnc(Nc3cccc(C(=O)O)c3)nc21, the Potency is reported as 13.9 µM (active).
In the case of C=C1c2cccc(O)c2C(O)=C2C(=O)[C@@]3(O)C(O)=C(C(N)=O)C(=O)[C@@H](N(C)C)[C@@H]3[C@@H](O)[C@H]12, the Potency is reported as 15.6 µM (active).
In the case of C[C@H]1COC2=C1C(=O)C(=O)c1c2ccc2c1CCCC2(C)C, the Potency is reported as 7.84 µM (active).
With Cc1ccc2c(c1)C(=O)[C@]1(O)CCN(c3ccccc3)C1=N2 the “activity change, negative = inhibition” value was 16.7% (inactive).
For c1cc(OCCN2CCCCC2)cc(-c2n[nH]c3ccc(-c4ncn[nH]4)cc23)c1, the “activity change, negative = inhibition” value was 40.9% (inactive).
For CCCCOCCOc1nc(-c2ccc(C(=O)O)c(F)c2)sc1C, the Potency was 49.3 µM (active).
With COc1ccc(-c2ccc3ncc4c(c3c2)n(-c2ccc(N3CCNCC3)c(C(F)(F)F)c2)c(=O)n4C)cn1 the activity change, negative = inhibition was 14.2% [at 12.7 µM] (inactive).
With CCCCC[C@H](O)C=C[C@H]1[C@H](O)CC(=O)[C@H]1CCCCCCC(=O)O the “activity change, negative = inhibition” value was -26% (inactive).
For O=C(O)Cc1cccc(OCCCN(Cc2cccc(C(F)(F)F)c2Cl)CC(c2ccccc2)c2ccccc2)c1, the Potency was 1.56 µM (active).
For Fc1ccc(C(c2ccc(F)cc2)N2CCN(CC=Cc3ccccc3)CC2)cc1, the “activity change, negative = inhibition” value was 142% (inactive).
With O=C1Nc2ccc(I)cc2C1=Cc1cc(Br)c(O)c(Br)c1 the Potency was 24.8 µM (active).
For N#CC(c1ccc(Cl)cc1)c1c(Cl)cc(-n2ncc(=O)[nH]c2=O)cc1Cl (stereo unspecified), the Potency was 4.4 µM (active).
With O=c1cc(-c2ccc(O)c(O)c2)oc2cc(O)cc(O)c12 the Potency was 28.2 µM (active).
In the case of COc1cc(Nc2nc3ccccc3nc2NS(=O)(=O)c2ccc(NC(=O)c3ccc(C)c(OC)c3)cc2)cc(OC)c1, the Potency is reported as 1.39 µM (active).
In the case of O=C(Nc1cccc2c(=O)cc(-c3nn[nH]n3)oc12)c1ccc(OCCCCc2ccccc2)cc1, the Potency is reported as 1.75 µM (active).
With O=S(=O)(O)c1ccc2cc(N=Nc3cc(S(=O)(=O)O)c4cccnc4c3O)ccc2c1 the Potency was 1.39 µM (active).
With CC(C)c1onc(-c2c(Cl)cccc2Cl)c1COc1ccc(C=Cc2cccc(C(=O)O)c2)c(Cl)c1 the Potency was 1.56 µM (active).
Potency is read from the fitted curve at half-maximal effect.
